KB-V1 cytotox = KB-V1 MDR subline cytotoxicity; AID 1347076; KB-V1 MDR cells viability, CellTiter-Glo, 72 h; 400,000 tested, 3.4% active; Potency, µM (titrated, usually from 46.1 µM), usual class: cytotoxic; further: on the % scale 0 is the no-effect control and ±100 the full control effect; nearly all actives have a fitted effect of over 60% in size
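Cytotoxicity toward P-gp-expressing KB-V1 cells was determined as loss of CellTiter-Glo luminescence after 72 h at 37 degrees C. Compounds were tested in quantitative HTS format across a concentration range, with curves fitted to normalized data.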
HT1080NT lethal = kills 2HG-producing HT-1080-NT fibrosarcoma cells | Potency, µM (series often up to 46.1 µM), for the others: at the highest dose activity, negative = less viability, actives largely listed as cytotoxic | 360,000 tested, 1.6% active | HT-1080-NT fibrosarcoma viability, CellTiter-Glo ATP luminescence, 48 h;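 further: NT is the 2HG producing partner of a matched IDH1 knockdown line; 0% = DMSO-treated cells and -100% = media-only wells without cells; nearly all actives have a fitted effect of over 55% in size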
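Compounds were tested in concentration-response format on HT-1080-NT cells for 48 hours at 37 degrees C. Cell viability came from CellTiter-Glo luminescence; curves were classified by r2, response magnitude and activity.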
ATXN viability = cell viability loss in ATXN counter-screen; S2 cells (HEK-293 line with an ATXN2-luciferase reporter) viability, CellTiter-Fluor protease fluorescence, 24 h; Potency, µM (doses to about 56.7 µM), usual class: cytotoxic; 400,000 tested, 0.49% active; further: nearly all actives have a fitted effect of over 40% in size
HT1080 IDH1KD tx = toxicity to HT-1080 IDH1 knockdown cells (counter line) | HT-1080 IDH1 knockdown viability, ATP luminescence, 48 h | Potency, µM (doses to about 46.1 µM), inactives show at the top dose activity, negative = toxicity, actives largely listed as cytotoxic | 360,000 tested, 2% active | AID 686971;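 further: 0% = DMSO wells and -100% = cell-free medium wells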
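IDH1KD HT-1080 cells, 750/well, RPMI + 5% FBS; compound pinned after 2 h settling; 48 h, 37 °C; CellTiter-Glo luminescence; % activity normalised to DMSO and no-cell wells; curves fitted, classed by r2 and efficacy.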
ATXN2 expr inh = ATXN2 expression inhibition | HEK-293 ATXN2-luciferase reporter, luminescence, 24 h | Potency, µM (doses to about 57 µM), without a hit: at the highest dose activity change, negative = inhibition, usual class: inhibitors | 360,000 tested, 0.72% active; further: on the % scale 0 is the no-effect control and ±100 the full control effect; nearly all actives have a fitted effect of over 55% in size
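qHTS (up to 57 uM final) was run with 24 h compound exposure of reporter cells at 37 °C. Each well was multiplexed: SteadyGlo luminescence measured ATXN2-luciferase expression after a fluorogenic Gly-Phe-AFC viability readout (25 uM final).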
KB-3-1 cytotox = kills parental KB-3-1 adenocarcinoma cells. Potency, µM (titrated, usually from 46.1 µM), hits mostly cytotoxic. KB-3-1 viability, CellTiter-Glo ATP luminescence, 72 h. 400,000 tested, 1.4% active; further: on the % scale 0 is the no-effect control and ±100 the full control effect; nearly all actives have a fitted effect of over 60% in size
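Screening of KB-3-1 cells (DMEM, 10% FBS, phenol-red free) ran from lowest to highest compound concentration; after 72 h at 37 °C viability was read luminescently and curves fitted.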
* = called active by the depositor; i = inactive; ? = inconclusive; nt = no result given; ! = not active in a repeat; [ ] = another dose, or the depositor's remark. Rows were chosen to be rich in hits. Some 6.2% of all compounds tested hit in one or more screens of this group. The call rests on the fitted dose curve; in most records, active means well fitted curve in the direction sought with a large enough effect; inconclusive means small, poorly fitted or top-dose-only effect, or another doubt; inactive means no such curve, though single readings can be large; an effect the other way counts as inactive or inconclusive. Potency means the concentration at half of the fitted maximal effect.

SMILES	KB-V1 cytotox	HT1080NT lethal	ATXN viability	HT1080 IDH1KD tx	ATXN2 expr inh	KB-3-1 cytotox
Cc1ccc(Nc2nc(NCC3CC3)nc3ccsc23)c(C)c1	?	11.6µM*	nt	6.51µM*	?	20.6µM*
CCCN(Cc1nnc(-c2cccs2)o1)C(=O)c1cccc(S(=O)(=O)N2CCOCC2)c1	23.1µM*	5.0%	i	-3.2%	2.4%	i
CCOc1ccccc1NC(=O)Cn1c(=O)n(Cc2cccs2)c(=O)c2cccnc21	i	nt	i	nt	4.0%	i
CC(=O)Nc1ccc(OCC(O)CN2CCN(S(=O)(=O)c3ccc(NC(C)=O)cc3)CC2)cc1 (centres undefined)	i	0.1%	i	-0.2%	-1.7%	i
CCc1ccc(NS(=O)(=O)c2cc(-c3cnc(C4CC4)o3)ccc2C)cc1	?	nt	?	nt	?	i
O=C1C=C(c2c(O)ccc3ccccc23)c2ccccc2C1=O	i	7.31µM*	nt	?	15.8µM*	?
O=C(NCc1cccnc1)c1cnn(-c2ncc3c(n2)-c2ccccc2CCC3)c1C1CC1	nt	nt	i	nt	nt	nt
O=C(c1cnc(N2CCCCC2)c2ccccc12)N1CCN(c2ccccc2F)CC1	i	nt	nt	nt	nt	i
O=C1/C(=C/c2ccc(O)c([N+](=O)[O-])c2)SC(=S)N1Cc1ccccc1	?	23.1µM*	?	-19.3%	-20.9%	?
O=C(c1cccn1-c1nnc(N2CCCC2)s1)N1CCN(c2ccc(Cl)cc2)CC1	i	nt	nt	nt	nt	i
Cc1ccccc1COC(=O)c1cc([N+](=O)[O-])ccc1N1CCOCC1	i	?	i	?	-34.3%	?
Cc1cccc(OCC(O)CNC(C)(C)C)c1C (centres undefined)	nt	nt	i	nt	-6.9%	nt
COc1cccc(/C=N/NC(=O)c2cc(-c3ccccn3)nc3ccccc23)c1O	?	?	?	?	5.01µM*	?
Clc1ccccc1COc1ccc(/C=N/n2cnnc2)cc1	?	3.2%	i	2.2%	-5.7%	i
O=C(Nc1nc(-c2ccco2)cs1)c1ccccc1	i	1.8%	i	-0.3%	6.3%	i
Cn1cc(C(=O)c2ccc(Cl)cc2Cl)cc1C(=O)N/N=C(\N)COc1ccccc1	?	-18.6%	i	-27.6%	-0.1%	i
CC(NC(=O)c1ccc(CSc2nc3ccncc3n2Cc2ccc(F)cc2)cc1)c1ccccc1 (centres undefined)	i	nt	?	nt	-8.2%	i
COC(=O)c1[nH]c2ccc(C)cc2c1NC(=O)CN1CCCC(C)(C)C1	?	-28.2%	?	-24.4%	-10.8%	20.6µM*
O=S(=O)(c1ccccc1)c1nc(-c2ccc(F)cc2)oc1NCC1CCCO1 (centres undefined)	3.66µM*	1.7%	?	2.4%	-3.7%	i
COc1cc(SC)ccc1C(=O)Nc1nc2ccccc2[nH]1	?	1.64µM*	i	1.46µM*	0.316µM*	2.91µM*
O=C(N1CCN(c2cccc(Cl)c2)CC1)C1(S(=O)(=O)c2ccc(Cl)cc2)CC1	i	-14.2%	i	-4.0%	-17.9%	i
O=[N+]([O-])c1ccc(C2=NN(CCO)C(=Nc3ccc(OC(F)(F)F)cc3)SC2)cc1	i	?	i	14.6µM*	-20.0%	i
O=C(Nc1ccc(Nc2ccccc2)cc1)c1ccccc1F	i	-14.9%	i	-19.4%	21.6%	i
C[C@]12c3[nH]c4ccc(Cl)cc4c3CCN1C(=O)[C@@H](CC(=O)NCc1ccco1)C[C@@H]2C(=O)N1CCOCC1	i	-0.2%	i	-4.6%	6.9%	i
CC(=O)O[C@H]1CC[C@@]2(C)C(=CC[C@@H]3[C@@H]2CC[C@]2(C)C(C(C)=O)=CC[C@@H]32)C1	nt	nt	i	nt	2.8%	nt
SMILES	KB-V1 cytotox	HT1080NT lethal	ATXN viability	HT1080 IDH1KD tx	ATXN2 expr inh	KB-3-1 cytotox
CC1=C(CC(=O)c2ccccc2)C(=O)c2ccccc2C1=O	10.3µM*	?	i	?	6.0%	?
CCOC(=O)c1[nH]c2ccc(Br)cc2c1NC(=O)CCN1CCCC(C)(C)C1	3.26µM*	-11.9%	i	-16.6%	-16.5%	i
CN(C)CCNC(=O)c1ccc2c(=O)n(Cc3ccc(Cl)cc3)c(=S)[nH]c2c1	i	23.1µM*	i	?	-21.8%	i
Cc1ccc(C)c(N/C(N)=N/c2nc(C)cc(C)n2)c1	16.4µM*	5.2%	i	-11.3%	-20.4%	i
COc1cccc(NC(=O)c2ccc(CN3CCc4ccccc4C3)cc2)c1	i	-10.1%	i	-18.2%	69.5%	i
CCNC(=O)c1cc2c(c(-c3cccc(-c4ccccc4F)c3)n1)[C@H](CCO)N(C(=O)CC)C2	18.4µM*	?	i	?	?	?
CCOC(=O)c1cc2ccccc2n1C1CCN(C)CC1	?	-29.2%	i	-29.3%	-2.0%	i
COc1ccc(-c2cc(=O)oc3c(C)c(O)c(CN(C)C)cc23)cc1	2.31µM*	-10.1%	nt	-8.6%	4.6%	i
CCOc1ccc(-n2c(SCC(=O)c3ccccc3)nc3c([nH]c4ccccc43)c2=O)cc1	i	nt	i	nt	3.1%	i
C/C(=N\NC(=O)c1cccc(Cl)c1)C1C(=O)c2ccccc2C1=O	9.2µM*	13µM*	?	8.2µM*	55.0%	23.1µM*
O=c1c2cn[nH]c2nc(SCc2ccc3c(c2)OCCO3)n1-c1ccccc1	?	?	i	20.6µM*	-8.9%	?
Cc1ccc(C)c(NC(=O)c2oc(=O)c3ccccc3c2-c2ccccc2)c1	18.4µM*!	-0.7%	i	-13.2%	-14.6%	i
COCCNC(=O)c1ccc2c(c1)nc(C)n2-c1cccc(Cl)c1	i	16.7%	i	9.0%	7.8%	i

Screening data deposited in PubChem by National Center for Advancing Translational Sciences (NCATS).
